Integrin act MD: qHTS for Activators of Integrin-Mediated Alleviation for Muscular Dystrophy; Potency, µM (titrated, usually from 38.3 µM), without a hit: top-dose activation, actives largely listed as activators; alpha7betagal myoblasts, beta-gal FDG fluorescence, 48 h; AID 624291, 2012; actives 0.064% (n = 350,000);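 further: potency means the concentration at half of the fitted maximal effect; 100% = response of the positive control SU9516; nearly all actives have a fitted effect of over 60% in size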
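Alpha7betagal+/- myoblasts (passage 13) were plated 16-24 hr, then exposed to compounds (1:260 dilution of DMSO stock) for 48 hours at 37C. After MPER lysis, β-galactosidase reporter activity was read as FDG fluorescence (ex 480/em 540) after 30 minutes.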
Glioma ERSR ind: qHTS for Inducers of the Endoplasmic Reticulum Stress Response (ERSR) in Human Glioma: qHTS | U87-MG GRP78 promoter luciferase reporter, 16 h | Potency, µM, for inactives: at the highest dose activation, actives largely listed as activators | actives 0.02% (n = 420,000) | AID 602332, 2012; further: potency means the concentration at half of the fitted maximal effect; series mostly up to about 76 µM; % of control where 0% means no effect; nearly all actives have a fitted effect of over 35% in size
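Stably transfected U87-MG human glioma cells carrying a GRP78-based luminescent sensor were seeded at 1000 cells/well, pin-dosed with compounds and incubated 16 h. Luciferase reagent was then added, and end-point luminescence was read after 10 min at room temperature.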
ClpP mod: qHTS Assay for Activators of ClpP; ATP-dependent Clp protease proteolytic subunit (Bacillus subtilis (strain 168)), P80244; purified B. subtilis ClpP, FRET peptide cleavage, 20 min; Potency, µM (doses to about 57.5 µM), inactives show at the top dose activity change, negative = active; actives 1.9% (n = 340,000); AID 651965, 2013; active means well fitted falling curve with a large enough effect; inconclusive means small, poorly fitted or top-dose-only effect; inactive means no such curve, though single readings can be large or run the other way; further: potency means the concentration at half of the fitted maximal effect; the source files actives as falling curves though it sought activators and does not explain the sign; nearly all actives have a fitted effect of over 65% in size
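Purified B. subtilis ClpP, 10 microg/mL final in Tris/HCl pH8 with KCl, BSA, glycerol and Tween-20, cleaved an Abz/nitrotyrosine-quenched decapeptide. Fluorescence (ex 320, em 430) was read at 0 and 20 min at room temperature. Delta was normalized to 5.8 microM ADEP and DMSO/no-enzyme controls.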
CBFb RUNX1 block: qHTS Assay for Compounds Blocking the Interaction Between CBF-beta and RUNX1 for the Treatment of Acute Myeloid Leukemia. AlphaScreen CBFb-His/RUNX1-biotin binding, biochemical. Potency, µM (titrated, usually from 59.8 µM), inactives show at the top dose activity, negative = inhibition, most hits filed as inhibitors. 230,000 tested, under 10 active; further: % of control where 0% means no effect
Target sequence (Q01196 whole entry, looked up): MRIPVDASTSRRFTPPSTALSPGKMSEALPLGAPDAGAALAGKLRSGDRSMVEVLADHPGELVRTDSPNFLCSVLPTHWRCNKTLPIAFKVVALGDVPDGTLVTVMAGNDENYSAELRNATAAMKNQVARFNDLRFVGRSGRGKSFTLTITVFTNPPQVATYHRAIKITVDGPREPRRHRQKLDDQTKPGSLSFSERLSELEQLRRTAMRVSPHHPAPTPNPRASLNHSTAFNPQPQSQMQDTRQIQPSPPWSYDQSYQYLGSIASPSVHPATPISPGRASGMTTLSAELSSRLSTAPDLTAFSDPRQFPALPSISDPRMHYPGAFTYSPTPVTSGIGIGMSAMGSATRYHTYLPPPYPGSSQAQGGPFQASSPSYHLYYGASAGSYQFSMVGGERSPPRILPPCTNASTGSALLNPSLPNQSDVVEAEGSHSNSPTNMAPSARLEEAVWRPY
Target sequence (Q13951 whole entry, looked up): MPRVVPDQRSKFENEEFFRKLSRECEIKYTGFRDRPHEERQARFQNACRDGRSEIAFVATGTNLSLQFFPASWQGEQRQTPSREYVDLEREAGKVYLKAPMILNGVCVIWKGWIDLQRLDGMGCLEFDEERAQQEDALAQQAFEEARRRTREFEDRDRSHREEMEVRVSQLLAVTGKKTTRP
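AlphaScreen proximity signal reports loss of binding between His-tagged CBF-beta and biotin-labelled RUNX1, each at 30 nM. Proteins are pre-associated for 20 minutes, compounds added for 15 minutes, then beads for 90 minutes, all at ambient temperature.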
N370S GC mod: qHTS Assay for Inhibitors and Activators of N370S glucocerebrosidase as a Potential Chaperone Treatment of Gaucher Disease; N370S GC spleen homogenate, 4MU-glucoside fluorescence; Potency, µM (top dose mostly 59.4 µM), without a hit: at the highest dose activity change, negative = inhibition, usual class: inhibitors; actives 0.092% (n = 330,000); Lysosomal acid glucosylceramidase (Homo sapiens), P04062;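 further: potency means the concentration at half of the fitted maximal effect; 0% = full enzyme activity and -100% = no enzyme basal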
Apoferritin bind: qHTS Assay for Identification of Novel General Anesthetics. Ferritin light chain (Equus caballus), P02791. apoferritin/1-aminoanthracene competitive binding, fluorescence. Potency, µM (highest dose often 77.5 µM), without a hit: at the top dose activity change, negative = displacement, actives largely listed as inhibitors. actives 0.074% (n = 350,000); further: potency means the concentration at half of the fitted maximal effect; on the % scale 0 is the no-effect control and ±100 the full control effect; nearly all actives have a fitted effect of over 20% in size
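Horse-spleen apoferritin (10 uM) was mixed with 50% saturated 1-aminoanthracene in PBS, exposed to compounds for 10 min at room temperature, and read for fluorescence (ex 380 nm, em 535 nm). Competitive displacement was fitted with a four-parameter Hill equation.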
Active calls of the source: *; i = inactive; ? = inconclusive; . = no result given; ! = not active in a repeat; [ ] = remark or other dose. The sample as a whole holds a higher share of hits than the screen did. Unless noted, the call rests on the fitted dose curve; in most records, active means well fitted curve in the direction sought with a large enough effect; inconclusive means small, poorly fitted or top-dose-only effect, or another doubt; inactive means no such curve, though single readings can be large; an effect the other way counts as inactive or inconclusive.

SMILES	Integrin act MD	Glioma ERSR ind	ClpP mod	CBFb RUNX1 block	N370S GC mod	Apoferritin bind
COc1ccc(-n2c(C(C)n3nc(C)c([N+](=O)[O-])c3C)n[nH]c2=S)cc1 (stereo not drawn)	-8.2%	-3.1%	0.9%	-3.9%	-11.6%	-4.7%
C#CCn1c(=NC(=O)c2ccc(S(=O)(=O)N3CCc4ccccc4C3)cc2)sc2cc(S(N)(=O)=O)ccc21	-70.5%	-13.0%	28.2µM*	19.2%	1.5%	-17.7%
C=C1C=C(C(F)F)n2ncc(C(=O)Nc3ccc(Br)cc3C(F)(F)F)c2N1	.	4.5%	1.9%	.	.	.
N#Cc1c(C(F)(F)F)cc(-c2cccs2)nc1SCc1cccnc1	-10.3%	-1.6%	8.91µM*	1.8%	0.9%	-7.8%
COc1ccc(O)c(C(=O)c2cnc3nc4ccccc4n3c2)c1	-5.2%	-6.1%	28.2µM*	-0.1%	5.7%	-2.0%
CC(C)C(NC(=O)c1ccoc1)c1nnc2n1CCN(Cc1ccc3c(c1)Cc1ccccc1-3)CC2 (stereo not drawn)	.	-5.8%	.	.	.	.
Nc1c(Br)cc(C=O)cc1Br	.	-3.5%	-3.0%	.	.	.
Cc1ccc(/C=C2\OC(=O)c3ccccc32)cc1	?	?	28.2µM*	16.8%	3.3%	-6.3%
Nc1nc(-c2cccc(Br)c2)cs1	-3.5%[7.66 µM]	5.9%	0.6%	-2.4%	.	31.6µM*
COc1cccc(-c2cc3c(c(OC)c2)OCCN(Cc2ccccc2O)C3)n1	.	-0.2%	.	.	.	.
O=C(c1nc2nc(-c3ccc(Cl)cc3)cc(C(F)(F)F)n2n1)N1CCOCC1	-1.8%	-3.3%	17.8µM*	2.7%	16.1%	-15.3%
CN(C)C(=O)COc1ccccc1C(=O)OCC(=O)N(CCC#N)c1ccccc1	.	-1.5%	-8.0%	.	.	.
CC1=C(C(=O)Nc2ccccc2)C(c2ccc3c(c2)OCO3)C2=C(CCCC2=O)N1 (stereo not drawn)	-21.5%	-0.9%	-26.4%	?	7.7%	1.9%
CCN(CC)c1ccc(-c2nn3c(-c4ccccc4OC)nnc3s2)cc1	-4.2%	-5.0%	7.94µM*	13.5%	?	i
N#Cc1nc(-c2ccc(Cl)cc2)oc1NCCc1ccccn1	23.7%	3.9%	31.6µM*	9.0%	0.8%	-0.9%
Cc1nn(C2CC(O)C(O)C(CO)O2)c(=O)[nH]c1=O (stereo not drawn)	18.0%	0.9%	28.2µM*	.	.	.
COc1ccccc1C1CN(CCNC(=O)c2cscn2)Cc2ccccc2O1 (stereo not drawn)	.	1.1%	.	.	.	.
CC(Nc1ccccc1)c1cc(Cl)ccc1O (stereo not drawn)	10.7%	4.0%	-6.7%	3.7%	0.5%	?
O=C(c1n[nH]c2c1CCCC2)N1CCC(n2c(C3CCCO3)nc3ccccc32)CC1 (stereo not drawn)	.	-5.3%	.	.	.	.
COc1ccc(-c2cc(-c3ccccc3)n3ncnc3n2)cc1	4.5%	0.8%	31.6µM*	7.7%	19.4%	-4.3%
CSc1nnc2n(C)c3c(c(=O)n12)C1(CCCC1)Cc1ccccc1-3	37.3%[7.66 µM]	0.1%	28.2µM*	2.1%	8.5%	4.5%
CCOC(=O)N1CCN(c2nc3ccccc3nc2C(C#N)C(=O)NCCc2ccccc2)CC1 (stereo not drawn)	-1.9%	-1.2%	14.1µM*	0.1%	5.2%	-10.8%
O=C1CCC[C@@H]2[C@@H](Cc3ccccc3)[C@@H](Nc3ccccc3)C[C@@H]3CCN1[C@@H]32	.	-2.6%	1.7%	.	.	.
CCc1cc(C(=O)/C=C/c2cc3c(cc2C)OCCO3)c(O)cc1O	.	.	-1.2%	.	.	.
COc1ccc(-c2nc(CCNC(=O)Cc3ccc(F)cc3)cs2)cc1	.	-0.1%	22.4µM*	.	.	-18.5%
SMILES	Integrin act MD	Glioma ERSR ind	ClpP mod	CBFb RUNX1 block	N370S GC mod	Apoferritin bind
Cc1ccc(-n2ncc3c(NC4CCCCCC4)ncnc32)cc1Cl	.	3.7%	31.6µM*	.	.	-16.0%
CC(C)(C)c1ccc(S(=O)(=O)NCC(=O)Nc2ccc(-c3nc4ccccc4s3)cc2)cc1	-24.7%	-0.6%	5.01µM*	5.0%	5.8%	-11.7%
Cc1ccc(C)c(-n2ccnc2SCC(=O)O)c1	-4.1%	-2.3%	0.7%	1.1%	-1.0%	-4.2%
C=CCn1c(O)c(N=NC(=S)Nc2ccc(OC)cc2)c2ccccc21	13.3%	-3.2%	22.4µM*	.	1.7%	-20.6%
O=C([C@@H]1C[C@@H](Sc2nc3ccccc3[nH]2)CN1Cc1ccc(Cl)cc1)N1CCN(c2ccccc2F)CC1	.	-2.6%	.	.	.	.
CC(=O)N1c2ccccc2C(=O)OC1c1cccnc1 (stereo not drawn)	17.5%	-2.7%	28.2µM*	-3.8%	-21.3%	-1.1%
COc1cc2nc(N3CCCCC3)nc(NC3CCN(C)CC3)c2cc1OC	.	.	3.6%	.	.	.
Cc1nn(-c2ccc(Cl)c(Cl)c2Cl)c(=O)c2ccccc12	-14.3%	-0.9%	-0.5%	3.6%	0.9%	17.8µM*
COCCn1c(=NC(=O)c2ccc(S(=O)(=O)N3CCc4ccccc4C3)cc2)sc2cc(S(N)(=O)=O)ccc21	-27.6%	-1.1%	14.1µM*	4.3%	14.9%	-0.8%
N#Cc1nc(COc2ccc(Cl)cc2)oc1N1CCN(Cc2ccccc2)CC1	-4.8%	-3.9%	28.2µM*	?	3.5%	57.0%
O=C(c1ccccc1)N1CCCN(c2nccc(C(F)(F)F)n2)CC1	1.5%	-6.6%	.	7.5%	-1.0%	-3.9%
CCOC(=O)CSc1nc(C)c2cc(OC)ccc2n1	8.4%	1.0%	14.1µM*	8.5%	25.6%	3.3%
COc1ccccc1CNc1nc(-c2ccc(N(C)C)cc2)nc2ccccc12	.	-8.1%	.	.	-16.5%	-14.2%
CCC1CN(CCNC(=O)c2cn3cc(C)ccc3n2)Cc2cc(OC)ccc2O1 (stereo not drawn)	.	3.1%	.	.	.	.
COc1ccc(C2=NN(S(C)(=O)=O)C(c3cn(-c4ccccc4)nc3-c3cccs3)C2)cc1 (stereo not drawn)	.	-3.0%	14.1µM*	.	.	37.0%
CCOc1ccc(N(CC(=O)NCc2ccc(C)cc2)S(=O)(=O)c2c(C)[nH]c(=O)[nH]c2=O)cc1	-29.2%	-2.6%	-1.7%	.	?	-6.0%
Cc1ccc(C(C)NC(=O)CSc2ccc(S(=O)(=O)N3CCOCC3)cn2)cc1C (stereo not drawn)	5.4%	-4.3%	25.1µM*	.	.	.
CCc1ccc(CNC(=O)Cn2nc(-c3ccc(C)cc3)ccc2=O)cc1	.	-0.9%	-21.5%	11.0%	-16.8%	10µM*
COc1ccc2oc(C(=O)OCC(=O)N(C)c3c(N)n(Cc4ccccc4)c(=O)[nH]c3=O)c(C)c2c1	2.8%	-0.4%	-28.8%	.	5.7%	.
CN(C)c1nc(-c2ccccc2)c2cnn(Cc3ccccc3)c2n1	-12.8%	-3.4%	28.2µM*	?	?	0.2%
COc1ccc(Cl)cc1N1C(=O)[C@@H]2C[C@H]1CN2Cc1nc2ccccc2nc1C	.	-3.7%	.	.	.	.
COc1ccc(NC(=O)c2nnn(Cc3nc(-c4cc(OC)c(OC)c(OC)c4)oc3C)c2C)cc1Cl	.	3.7%	-3.3%	.	.	47.3%

From PubChem BioAssay
